# Article PMC4336329 (PLoS ONE, 2015)
# Out of some 310,000 compounds screened, about 14,000 (4.5%) showed an effect of 50% or more. Effects have a minus sign here. The list comes from a sample in which strong results are over-represented; it also holds similar structures and randomly drawn compounds.
# Molecular target: human ether-à-go-go-related gene (hERG) potassium channel (human, UniProt Q12809)
# Test: primary screen, population patch clamp on CHO cells stably expressing hERG; higher = less effect of the substance
# 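Further: peak tail current of the secondary pulse compared with the same well before compound.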
# Chain of human ether-à-go-go-related gene (hERG) potassium channel (Q12809 whole entry, looked up): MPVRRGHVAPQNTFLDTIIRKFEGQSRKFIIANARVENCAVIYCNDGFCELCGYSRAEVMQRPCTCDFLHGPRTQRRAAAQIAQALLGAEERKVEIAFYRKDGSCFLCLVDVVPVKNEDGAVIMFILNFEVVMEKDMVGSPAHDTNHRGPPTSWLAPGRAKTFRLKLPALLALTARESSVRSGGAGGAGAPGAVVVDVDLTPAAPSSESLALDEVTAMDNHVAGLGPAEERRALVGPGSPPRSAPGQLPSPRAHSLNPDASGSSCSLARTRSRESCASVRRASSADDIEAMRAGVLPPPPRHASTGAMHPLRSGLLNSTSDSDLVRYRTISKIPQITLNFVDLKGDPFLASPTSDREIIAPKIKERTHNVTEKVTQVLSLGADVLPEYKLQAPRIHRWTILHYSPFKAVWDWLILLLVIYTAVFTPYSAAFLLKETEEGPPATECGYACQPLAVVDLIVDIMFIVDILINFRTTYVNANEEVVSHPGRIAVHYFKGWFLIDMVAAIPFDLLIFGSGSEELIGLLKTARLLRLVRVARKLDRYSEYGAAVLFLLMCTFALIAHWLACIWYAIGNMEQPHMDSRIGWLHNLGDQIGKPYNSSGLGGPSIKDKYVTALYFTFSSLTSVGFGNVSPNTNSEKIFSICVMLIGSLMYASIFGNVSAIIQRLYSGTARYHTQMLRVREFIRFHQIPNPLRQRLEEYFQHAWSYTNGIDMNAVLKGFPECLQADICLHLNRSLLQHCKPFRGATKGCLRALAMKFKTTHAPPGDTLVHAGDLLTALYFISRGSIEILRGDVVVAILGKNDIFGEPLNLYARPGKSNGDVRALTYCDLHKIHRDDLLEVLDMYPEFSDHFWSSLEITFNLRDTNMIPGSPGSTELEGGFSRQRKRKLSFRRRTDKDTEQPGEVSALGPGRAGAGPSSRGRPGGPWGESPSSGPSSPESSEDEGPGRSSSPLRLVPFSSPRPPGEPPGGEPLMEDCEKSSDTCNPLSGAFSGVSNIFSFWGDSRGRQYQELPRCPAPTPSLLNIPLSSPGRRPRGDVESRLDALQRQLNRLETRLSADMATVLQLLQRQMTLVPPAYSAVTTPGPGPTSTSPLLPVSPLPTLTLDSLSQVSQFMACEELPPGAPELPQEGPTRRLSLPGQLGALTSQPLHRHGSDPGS
row,Structure (SMILES),"hERG current change (%, negative = inhibition) at 10uM [%]"
1,Cc1oc2cc3oc(=O)c(CCC(=O)NCCCn4ccnc4)c(C)c3cc2c1C,-41.7
2,O=C(CCCC(=O)N1CCN(c2cccc(Cl)c2)CC1)c1ccccc1,-44.2
3,Cc1ccc2c(c1)C1CN(C)CCC1N2C(=O)Cn1nnc(-c2ccccc2F)n1 (centres unmarked),-60.1
4,CCOC(=O)c1ccc(NC(=O)CCc2nc(-c3ccc(Cl)cc3)no2)cc1,8.36
5,CCC1CCCCN1CC(=O)Nc1cc(C)nn1-c1nc(C)cc(C)n1 (centres unmarked),-58.8
6,O=C(CCc1cn2ccccc2n1)NC1CCCc2c1cnn2-c1ccccc1F (centres unmarked),0.178
7,COc1ccc(S(=O)(=O)NCC2CCCO2)cc1NC(=O)c1ccccc1 (centres unmarked),-15.4
8,CC1=C(C(=O)Nc2ccccc2C(=O)NCCCOC(C)C)SCCO1,14
9,O=C(C1=C[C@@H](c2ccc(C(F)(F)F)cc2)C[C@@H](OCCCCO)O1)N1CCOCC1,-3.65
10,Cc1cc(C)c(C)c(S(=O)(=O)NCCN2CCOCC2)c1C,-9.48
11,CCOc1ccc(NC(=O)CN(C)S(=O)(=O)c2ccc(-c3ccc(=O)[nH]n3)s2)cc1,2.54
12,COC(=O)c1ccccc1S(=O)(=O)N1CCC(C(=O)OCc2ccc([N+](=O)[O-])cc2)CC1,-57.1
13,Cc1cc(C)nc(NC(=O)Cc2ccc([N+](=O)[O-])cc2)c1,-67.9
14,CC(C)(C)c1ccc(Cn2c(=O)cnc3ccccc32)cc1,-4.85
15,CC1=C(C(=O)OCC2CCCO2)C(c2cccc(C(F)(F)F)c2)C2=C(CC(c3ccco3)CC2=O)N1 (centres unmarked),6.09
16,CN1CCN(c2nc(Nc3ccc(F)cc3)nc(Nc3ccc(F)cc3)n2)CC1,-60.5
17,COc1ccc(S(=O)(=O)N2CCCCC2)cc1NC(=O)CCNC(=O)c1ccccc1Cl,-11
18,CCC1(C)Cc2ccccc2-c2nc(NCCO)n(-c3ccc(C)cc3)c(=O)c21 (centres unmarked),-25.1
19,O=C(N/N=C/c1cccnc1)C1CC1(c1ccccc1)c1ccccc1 (centres unmarked),-55.6

row,Structure (SMILES),"hERG current change (%, negative = inhibition) at 10uM [%]"
1,COc1ccc(C2(O)CN(c3ccccc3)C3=[N+]2CCS3)cc1OC.[Br-] (centres unmarked),1.7
2,CC(NC(=O)C(=O)NCCN1CCN(C(=O)c2ccccc2Br)CC1)c1ccccc1 (centres unmarked),6.37
3,O=c1c(-c2ccccc2)[n+]([O-])c2ccccc2n1O,-9.6
4,CCOc1ccc(CCNC(=O)C(O)c2ccccc2)cc1 (centres unmarked),4.11
5,CN(C)c1ccc(CNCC2CCCO2)cc1.Cl (centres unmarked),10.5
6,CC(C)[C@@H](C(=O)NCc1ccco1)N1C(=O)N2CCc3c([nH]c4ccccc34)[C@@]2(C)C1=O,-15.6
7,Cc1ccc2c(c1)C1CN(C)CCC1N2S(=O)(=O)c1ccccc1F (centres unmarked),-32.4
8,CC(=O)Nc1ccc(N2C(=O)CSC2c2ccc([N+](=O)[O-])cc2)cc1 (centres unmarked),-11.3
9,O=S(=O)(Cc1ccccc1Cl)c1ncn[nH]1,14.2
10,CC(C)Cn1nc(C(=O)Nc2cccc(C(=O)NC3CC3)c2)c2ccccc2c1=O,-71.6
11,O=C(N/C(=C/c1cccc([N+](=O)[O-])c1)C(=O)N1CCCCC1)c1ccco1,-2.24
12,CCCCN(C(=O)Cc1ccc(S(=O)(=O)N2CCOCC2)s1)c1c(N)n(CCCC)c(=O)[nH]c1=O,0.586
13,CCN(CC(=O)NCc1ccc(Cl)cc1)C(=O)c1ccc(S(=O)(=O)NCc2ccco2)cc1,-54.9
14,Cc1ccc2cccc(Oc3ncnc4sc(C)c(C)c34)c2n1,15.3
15,CCn1cc(C(=O)NC2CCCCC2)c(=O)c2ccc(C)nc21,8.6
16,C=CCn1cc(C(=O)NCCCOC)c(=O)c2cc(S(=O)(=O)N(CC)CC)ccc21,-30.5
17,COC(=O)CSc1nnc2n1C(C)(C)Cc1ccccc1-2,3.46
18,COc1ccc(/C=N\NC(=O)CCN2CCN(c3ccccc3)CC2)cc1OC,-56.9
19,Brc1cccc(CNc2nc3ccccc3n2CCN2CCOCC2)c1,-76.3

row,Structure (SMILES),"hERG current change (%, negative = inhibition) at 10uM [%]"
1,O=C(CCc1ccccc1)NCCCN1CCOCC1,12.3
2,S=C(Nc1ccccc1)NC1CCN(Cc2ccccc2)CC1,-39.6
3,N#CCc1ccccc1C(=O)OCC(=O)N(Cc1ccccc1)Cc1ccccc1,-52.1
4,Cc1ccc(S(=O)(=O)N2CCN(C(=O)CSc3ccccn3)CC2)c(C)c1,-26.5
5,Cc1cc(C)n(-c2nnc(C)n2NS(C)(=O)=O)n1,14.6
6,COc1ccc(/C=C(\NC(=O)c2ccc([N+](=O)[O-])cc2)C(=O)NCCCn2ccnc2)cc1,-69.4
7,COc1ccc(/C=N/N=C/c2ccc(OC)cc2)cc1,14
8,COc1ccccc1NC(=O)CSc1nnc(Cc2cccs2)n1C,5.99
9,Cc1ccc(Nc2cc(C)nc(NCc3ccccc3)n2)cc1,-5.08
10,Cc1cc(C)c2c(=O)[nH]n(C(C)C)c2n1,7.27
11,Cc1ccc(C(=O)N[C@H](C(=O)Nc2sccc2C(N)=O)C(C)C)cc1,5.47
12,CC(C)C(=O)Nc1nnc(SCC(=O)NC2CC2)s1,12.8
13,Cc1ccccc1NC(=O)CC1c2ccccc2CC(C)(C)N1C (centres unmarked),4.03
14,Cc1nc(Nc2ccc3c(c2)OCCO3)c2oc3ccccc3c2n1,-5.62
15,Cc1ccccc1C(=O)Nc1cccc(NC(=O)c2cccnc2)c1,-9.39
16,COc1ccc(CNC(=O)CCCNS(=O)(=O)c2cccc3nonc23)cc1,-1.27
17,CCN(C(=O)c1sc(N)c(C#N)c1C)C1CCCCC1,9.21
18,O=C(NCCc1cn2ccccc2n1)c1ccc(Br)o1,-28.9
